Reference: PubChem BioAssay
Unmarked numbers belong to inactive results. No rule for the calls is given here.

Biological target: Pantothenate synthetase (Mycobacterium tuberculosis (strain ATCC 25618 / H37Rv)) (UniProt P9WIL5)
Assay: Coupled enzyme confirmation of inhibitors against recombinant Mtb PanC (AID 375);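 also: 0% = full reaction with vehicle and 100% = no enzyme background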
Conditions: coupled enzyme assay; at 10 µM, stronger effect = higher value

Chain of Pantothenate synthetase (Mycobacterium tuberculosis (strain ATCC 25618 / H37Rv)) (P9WIL5 whole entry, looked up): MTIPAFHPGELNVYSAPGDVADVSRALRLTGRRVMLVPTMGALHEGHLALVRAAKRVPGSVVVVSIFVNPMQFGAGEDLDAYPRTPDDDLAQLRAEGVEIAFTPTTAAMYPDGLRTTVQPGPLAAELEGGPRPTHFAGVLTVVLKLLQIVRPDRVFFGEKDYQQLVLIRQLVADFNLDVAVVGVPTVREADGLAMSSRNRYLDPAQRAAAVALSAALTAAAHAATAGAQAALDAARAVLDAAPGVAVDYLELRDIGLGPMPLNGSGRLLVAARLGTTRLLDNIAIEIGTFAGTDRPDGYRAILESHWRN

SMILES	inhibition [%]
Cc1cccc(NC(=O)COc2ccc(Br)cc2)n1	0
O=C(CN1CCN(c2ncc(C(F)(F)F)cc2Cl)CC1)Nc1ccc2c(c1)OCO2	0
CC(=O)c1c(OC(=O)c2ccco2)c2ccccc2n1C	0
O=c1c(CN2CCN(Cc3ccccc3)CC2)coc2ccc(Cl)cc12	0
COC(=O)C1=C(C)Nc2ncnn2C1c1ccco1 (stereo unspecified)	0
Cc1cc(-c2ccccc2)nc2cc(C(N)=O)nn12	12
Cc1noc(C)c1S(=O)(=O)Nc1c(C)n(C)n(-c2ccccc2)c1=O	5
CCOc1ccccc1N1C(=O)CC(Sc2ncccc2C(=O)O)C1=O (stereo unspecified)	0
CCOC(=O)C1=C(C)NC(C)=C(C(=O)OCC)C1c1cc(N)ccc1OC(F)F	0
COc1cccc(NC(=O)c2ccco2)c1	0
CCOc1ccc(-c2cc(CCCC(=O)N3CCN(c4ccc(OC)cc4)CC3)no2)cc1	0
CCN1C(=O)OC2(CCCCC2)C1(C)O (stereo unspecified)	0
COc1ccc(-c2nc(CSCC(=O)N3CCc4ccccc4C3)c(C)o2)cc1OC	0
O=S1(=O)CCN2C(=N1)SC1=C2CCN(Cc2ccccc2)C1	2
CCN(CC)CCCC1(CN)OCCc2ccccc21 (stereo unspecified)	0
CC(C)OC(=O)CCCCCN1C(=O)CSC1=S	1
CC1(C)CC(=O)c2cnc(NC(=O)Cc3ccc(Cl)cc3)nc2C1	0
COc1ccc(C(CNC(=O)c2ccc(OCC3CCCO3)cc2)N2CCOCC2)cc1 (stereo unspecified)	0
CC(=O)N1CCc2cc(S(=O)(=O)CCC(=O)N3CCN(c4ccccn4)CC3)ccc21	11
O=C1CCCC2=C1C(c1ccc(Br)cc1)c1c([nH]c(=S)[nH]c1=O)N2 (stereo unspecified)	0
Cc1cc(S(=O)(=O)N2CCN(c3ncccn3)CC2)ccc1-n1cnnn1	1
